Records with an inconclusive call do not appear. Where a call stands in place of a potency, no number is given. Unmarked numbers belong to inactive results. Active and inactive are the calls of the source. Calls follow the shape of the dose curve; as a rule, active = well fitted curve in the direction sought with a large enough effect; inconclusive = small, poorly fitted or top-dose-only effect, or another doubt; inactive = no such curve, though single readings can be large; an effect the other way counts as inactive or inconclusive.
Tests used:
[1] = qHTS of pediatric cancer cell lines to identify multiple opportunities for drug repurposing: Primary screen for control Hh wild type fibroblast cells (AID 1347106); also: nearly all actives have a fitted effect of over 55% in size; also: potency is read from the fitted curve at half-maximal effect;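 as to activity change, negative = cytotoxic: series mostly up to about 46 µM; a drop in luminescence marks cytotoxicity and a rise apparent proliferation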
Method in brief: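 Cells (500-1,000/well) in growth media were settled 5 h at 37 degrees C, then given compounds for 48 h. Viability was read as CellTiter-Glo luminescence. Primary runs used MIPE at 11 points (0.78 nM-46 µM) and NPC at 8 points (0.59 nM-46 µM); follow-ups used 11 points.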

[2] = qHTS of pediatric cancer cell lines to identify multiple opportunities for drug repurposing: Primary screen for Rh30 cells (AID 1347107); also: series mostly up to about 46 µM; nearly all actives have a fitted effect of over 75% in size
Method in brief: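 Viability after 48 h compound treatment at 37C, 500-1,000 cells/well, read as ATP luminescence with CellTiter-Glo. Primary screens used 11-point (MIPE, 0.78 nM-46 µM) or 8-point (NPC, 0.59 nM-46 µM) final concentrations; follow-up screens used 11-point dilutions.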

[3] = qHTS of pediatric cancer cell lines to identify multiple opportunities for drug repurposing: Primary screen for Rh41 cells (AID 1347108); also: nearly all actives have a fitted effect of over 70% in size; also: potency is read from the fitted curve at half-maximal effect;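 as to activity change, negative = cytotoxic: series mostly up to about 46 µM; luminescence drop marks cytotoxic hits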
Method in brief: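 ATP-based luminescence (CellTiter-Glo) quantifies viability after a 48-hour exposure. Compounds are dosed across 8 or 11 final concentrations; DMSO and 2.3 µM bortezomib serve as controls.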

SMILES | Potency [1] | Potency [2] | Potency [3] | activity change, negative = cytotoxic [1] | activity change, negative = cytotoxic [2] | activity change, negative = cytotoxic [3]
NCCCC[C@H](N[C@@H](CCc1ccccc1)C(=O)O)C(=O)N1CCC[C@H]1C(=O)O | inactive | inactive | inactive |  |  | 
CC(C)(Oc1ccc(Cl)cc1)C(=O)O | inactive | inactive | inactive |  |  | 
CN1CCC[C@@H]1c1cccnc1 | inactive | inactive | inactive |  |  | 
Cc1cccn2c(=O)c(-c3nnn[nH]3)cnc12 | inactive | inactive | inactive |  |  | 
COc1c2occc2c(OC)c2c(=O)cc(C)oc12 | inactive | inactive | inactive |  |  | 
Nc1ccc(C(=O)O)cc1 | inactive | inactive | inactive |  |  | 
CCCOC(C(=O)OC1CCN(C)CC1)(c1ccccc1)c1ccccc1 | inactive | inactive | inactive |  |  | 
COc1cccc(CCc2ccccc2OCC(CN(C)C)OC(=O)CCC(=O)O)c1 (stereo not drawn) | inactive | inactive | inactive |  |  | 
CC1(C)OC[C@@H](COC(=O)CCc2ccc(OC[C@@H](O)CNCCNC(=O)N3CCOCC3)cc2)O1 | inactive | inactive | inactive |  |  | 
Cc1ccnc(NS(=O)(=O)c2ccc(N)cc2)n1 | inactive | inactive | inactive |  |  | 
CCCCOc1ccc(OCCCN2CCOCC2)cc1 | inactive | inactive | inactive |  |  | 
OC[C@H]1O[C@H](O[C@]2(CCl)O[C@H](CCl)[C@@H](O)[C@@H]2O)[C@H](O)[C@@H](O)[C@H]1Cl | inactive | inactive | inactive |  |  | 
CCN1CCC[C@H]1CNC(=O)c1c(OC)ccc(Br)c1OC | inactive | inactive | inactive |  |  | 
Cc1c(C)n(Cc2ccccc2)c2ccc(C(=O)OCCN(C)C)cc12 | inactive | inactive | inactive |  |  | 
Cc1onc(-c2c(Cl)cccc2Cl)c1C(=O)N[C@@H]1C(=O)N2[C@@H]1SC(C)(C)[C@@H]2C(=O)O | inactive | inactive | inactive |  |  | 
CC(C)NC[C@@H](O)COc1cccc2ccccc12 | inactive | inactive | inactive |  |  | 
COc1cc2c(cc1OC)C(=O)C(CC1CCN(Cc3ccccc3)CC1)C2 (stereo not drawn) | inactive | inactive | inactive |  |  | 
O=c1ccc2ccccc2o1 | inactive | inactive | inactive |  |  | 
COc1cccc(OC)c1C(=O)N[C@@H]1C(=O)N2[C@@H]1SC(C)(C)[C@@H]2C(=O)O | inactive | inactive | inactive |  |  | 
Nc1ccn([C@@H]2O[C@H](CO)[C@@H](O)C2(F)F)c(=O)n1 | inactive | inactive | inactive |  |  | 
C#C[C@]1(O)CC[C@H]2[C@@H]3CCC4=CC(=O)CC[C@@H]4[C@H]3CC[C@@]21C | inactive | inactive | inactive |  |  | 

SMILES | Potency [1] | Potency [2] | Potency [3] | activity change, negative = cytotoxic [1] | activity change, negative = cytotoxic [2] | activity change, negative = cytotoxic [3]
O=C(O)CCCCC(=O)O | inactive | inactive | inactive |  |  | 
CN(C/C=C/c1ccccc1)Cc1cccc2ccccc12 | inactive | inactive | inactive |  |  | 
NC(=O)c1cc[n+](CC2=C(C(=O)[O-])N3C(=O)[C@@H](NC(=O)Cc4cccs4)[C@H]3SC2)cc1 | inactive | inactive | inactive |  |  | 
NCCc1ccn[nH]1 | inactive | inactive | inactive |  |  | 
NC[C@H]1O[C@H](O[C@H]2[C@H](O[C@@H]3O[C@H](CO)[C@@H](O)[C@H]3O)C(O)[C@H](N)C[C@@H]2N)[C@H](N)[C@@H](O)[C@@H]1O (stereo partly drawn) |  |  |  | -1.08% [at 9.22 µM] | 23.6% [at 9.22 µM] | 34.8% [at 9.22 µM]
NC(CS)C(=O)O (stereo not drawn) | inactive | inactive | inactive |  |  | 
COc1cc(N)c(Cl)cc1C(=O)NC1CCN(CCCOc2ccc(F)cc2)CC1OC (stereo not drawn) | inactive | inactive | inactive |  |  | 
CC(O)C(=O)O (stereo not drawn) | inactive | inactive | inactive |  |  | 
CC(C)(CO)[C@@H](O)C(=O)NCCCO | inactive | inactive | inactive |  |  | 
CCCCS(=O)(=O)N[C@@H](Cc1ccc(OCCCCC2CCNCC2)cc1)C(=O)O | inactive | inactive | inactive |  |  | 
CC(O)(P(=O)(O)O)P(=O)(O)O | inactive | inactive | inactive |  |  | 
C[C@]12CCC(=O)C=C1[C@@H]1C[C@@H]1[C@H]1[C@@H]3[C@@H]4C[C@@H]4[C@@]4(CCC(=O)O4)[C@@]3(C)CC[C@@H]12 | inactive | inactive | inactive |  |  | 
CC(=O)c1ccc2c(c1)N(CCCN1CCC(CCO)CC1)c1ccccc1S2 | inactive | inactive | inactive |  |  | 
C[C@]12CC[C@@H]3c4ccc(O)cc4CC[C@H]3[C@@H]1C[C@@H](O)[C@@H]2O | inactive | inactive | inactive |  |  | 
C=C1C(=C/C=C2\CCC[C@]3(C)[C@@H]([C@H](C)/C=C/[C@@H](O)C4CC4)CC[C@@H]23)C[C@@H](O)C[C@@H]1O | inactive | inactive | inactive |  |  | 
Cc1c(N(C)CS(=O)(=O)O)c(=O)n(-c2ccccc2)n1C | inactive | inactive | inactive |  |  | 
C#C[C@]1(O)CC[C@H]2[C@@H]3CCc4cc(OC5CCCC5)ccc4[C@H]3CC[C@@]21C | inactive | inactive | inactive |  |  | 
CCCCc1nc(Cl)c(CO)n1Cc1ccc(-c2ccccc2-c2nn[nH]n2)cc1 | inactive | inactive | inactive |  |  | 
C[C@@H](CN(C)C)CN1c2ccccc2Sc2ccccc21 | inactive | inactive | inactive |  |  | 
Oc1c(Cl)cc(Cl)cc1Sc1cc(Cl)cc(Cl)c1O | inactive | inactive | inactive |  |  | 
OC(CCN1CCCCC1)(c1ccccc1)c1ccccc1 | inactive | inactive | inactive |  |  | 

SMILES | Potency [1] | Potency [2] | Potency [3] | activity change, negative = cytotoxic [1] | activity change, negative = cytotoxic [2] | activity change, negative = cytotoxic [3]
Cc1ccc(Nc2c(F)cccc2Cl)c(CC(=O)O)c1 | inactive | inactive | inactive |  |  | 
Cc1cc(O)c(C(C)C)cc1Cl | inactive | inactive | inactive |  |  | 
Cc1c(C(C)C)c(=O)n(-c2ccccc2)n1C | inactive | inactive | inactive |  |  | 
CN1[C@@H]2CC[C@H]1CC(OC(=O)c1c[nH]c3ccccc13)C2 (stereo partly drawn) | inactive | inactive | inactive |  |  | 
COc1cccc2c1C(=O)c1c(O)c3c(c(O)c1C2=O)C[C@@](O)(C(C)=O)C[C@@H]3O[C@H]1C[C@H](N)[C@H](O)[C@H](C)O1 | 16.8 µM (active) | inactive | 0.75 µM (active) |  |  | 
COc1ccc(C2C(=O)c3ccccc3C2=O)cc1 | inactive | inactive | inactive |  |  | 
CCOC(=O)c1cccc(N)c1 | inactive | inactive | inactive |  |  | 
C/C=C/c1ccc(OC)cc1 | inactive | inactive | inactive |  |  | 
CC(=O)Oc1ccc(C(=C2CCCCC2)c2ccc(OC(C)=O)cc2)cc1 | inactive | inactive | inactive |  |  | 
CN1CCC(=C2c3ccccc3Sc3ccccc32)CC1 | inactive | inactive | inactive |  |  | 
CCN(CC)C(=O)/C(C#N)=C/c1cc(O)c(O)c([N+](=O)[O-])c1 | inactive | inactive | inactive |  |  | 
O=C(O)CNC(=O)c1ccccc1 | inactive | inactive | inactive |  |  | 
O=C(OCCOCCO)c1ccccc1Nc1cccc(C(F)(F)F)c1 | inactive | inactive | inactive |  |  | 
Cc1ncc(CSSCc2cnc(C)c(O)c2CO)c(CO)c1O | inactive | inactive | inactive |  |  | 
Oc1cc(O)c2c(c1)O[C@H](c1ccc(O)c(O)c1)[C@H](O)C2 | inactive | inactive | inactive |  |  | 
CN(C)CCCOc1nn(Cc2ccccc2)c2ccccc12 | inactive | inactive | inactive |  |  | 
CC[N+](CC)(CCNC(=O)C(=O)NCC[N+](CC)(CC)Cc1ccccc1Cl)Cc1ccccc1Cl | inactive | inactive | inactive |  |  | 
CCN(CCCCOC(=O)c1ccc(OC)c(OC)c1)C(C)Cc1ccc(OC)cc1 (stereo not drawn) | inactive | inactive | inactive |  |  | 
COC(=O)CCc1ccc(OCC(O)CNC(C)C)cc1 (stereo not drawn) | inactive | inactive | inactive |  |  | 
COC(=O)[C@@H]1CC2=CC(=O)CC[C@]2(C)[C@@]23O[C@@H]2C[C@@]2(C)[C@@H](CC[C@@]24CCC(=O)O4)[C@H]13 | inactive | inactive | inactive |  |  | 
CCCCC1=NC2(CCCC2)C(=O)N1Cc1ccc(-c2ccccc2-c2nn[nH]n2)cc1 | inactive | inactive | inactive |  |  | 

SMILES | Potency [1] | Potency [2] | Potency [3] | activity change, negative = cytotoxic [1] | activity change, negative = cytotoxic [2] | activity change, negative = cytotoxic [3]
Cc1ccc(C(=O)C(C)CN2CCCCC2)cc1 (stereo not drawn) | inactive | inactive | inactive |  |  | 
COc1cc2c(cc1OC)[C@@H]1CC(=O)[C@@H](CC(C)C)CN1CC2 | inactive | inactive | inactive |  |  | 
CC(=O)CC(c1ccc([N+](=O)[O-])cc1)c1c(O)c2ccccc2oc1=O (stereo not drawn) | inactive | inactive | inactive |  |  | 
CCN(CC)C(=O)N1CCN(C)CC1 | inactive | inactive | inactive |  |  | 
CC(=O)Nc1c(I)cc(I)c(C(=O)O)c1I | inactive | inactive | inactive |  |  | 
CO/N=C1\CN(c2nc3c(cc2F)c(=O)c(C(=O)O)cn3C2CC2)CC1CN (stereo not drawn) | inactive | inactive | inactive |  |  | 
Clc1ccc2c(c1)CCc1cccnc1C2=C1CCNCC1 | inactive | inactive | inactive |  |  | 
CC(=O)OCC(=O)NCCCOc1cccc(CN2CCCCC2)c1 | inactive | inactive | inactive |  |  | 
O=C1c2ccccc2C(=O)C1c1ccccc1 | inactive | inactive | inactive |  |  | 
Cc1cc2c(cc1CC(=O)c1sccc1S(=O)(=O)Nc1onc(C)c1Cl)OCO2 | inactive | inactive | inactive |  |  | 
CCC(=O)c1c(O)cc(O)cc1O | inactive | inactive | inactive |  |  | 
CN1C(CCl)Nc2cc(Cl)c(S(N)(=O)=O)cc2S1(=O)=O (stereo not drawn) | inactive | inactive | inactive |  |  | 
CN(C(=O)CN(CCO)CC(=O)N(C)C(C)(C)Cc1ccccc1)C(C)(C)Cc1ccccc1 | inactive | inactive | inactive |  |  | 
CCCN1CCCC[C@H]1C(=O)Nc1c(C)cccc1C | inactive | inactive | inactive |  |  | 
CNC(=O)CN(CCN(CCN(CC(=O)[O-])CC(=O)NC)CC(=O)[O-])CC(=O)[O-].O.[Gd+3] | inactive | inactive | inactive |  |  | 
CC1(C)O[C@@H]2[C@@H](CO[C@@]3(COS(N)(=O)=O)OC(C)(C)O[C@@H]23)O1 | inactive | inactive | inactive |  |  | 
C=CCc1ccc(O)c(OC)c1 | inactive | inactive | inactive |  |  | 
Cc1cc(N)c2cc(NC(=O)Nc3ccc4nc(C)cc(N)c4c3)ccc2n1 | inactive | inactive | inactive |  |  | 

From PubChem BioAssay (NCATS)
